# From PubChem BioAssay (EPA / NIEHS)
# Where “and” joins values, the source holds several entries; their conditions need not be identical. Equal entries are not always repeated. Results filed as inconclusive are left out. Some structures have more than one record in an assay (separate samples or runs), and their calls can disagree. Calls of active or inactive are those of the source. The calls were made as follows, unless noted: active = hit-call score of the fitted dose curve at least 0.9, where 1 is the maximum; inconclusive = response in the unintended direction; inactive = score below 0.9.
# What was measured:
# [1] = ATG_TCF_b_cat_CIS: Attagene CIS-FACTORIAL HepG2 Assay for human T-Cell-Factor with beta-catenin (TCF/b-cat) (AID 2282965; active = hit-call score of the fitted dose curve at least 0.9, where 1 is the maximum; inactive = score below 0.9); conditions: HepG2 TCF/beta-catenin cis-reporter transcription, actives raise or lower the signal
# Procedure, shortened: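 Measured: reporter mRNA in HepG2 transiently transfected with cis-promoter reporter units, 24 h after chemical addition. Fitting was bidirectional, DMSO as negative control.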
# [2] = ATG_TAL_CIS: Attagene CIS-FACTORIAL HepG2 Assay for human TAL Basal Promoter (AID 2282966; active = hit-call score of the fitted dose curve at least 0.9, where 1 is the maximum; inactive = score below 0.9;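 also: background control endpoint measuring basal TAL promoter reporter mRNA not a specific factor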); conditions: HepG2 Attagene cis-factorial TAL promoter reporter; actives raise or lower the signal
# Procedure, shortened: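 In this cell-based multiplex, HepG2 liver cells bearing cis-promoter reporter constructs are dosed for 24 hours. Total RNA is reverse-transcribed and amplified, labelled fragments are sized by capillary electrophoresis, and signal changes are fitted bidirectionally versus DMSO.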
# [3] = ATG_TGFb_CIS: Attagene CIS-FACTORIAL HepG2 Assay for human Transforming Growth Factor (TGF) (AID 2282967; active = hit-call score of the fitted dose curve at least 0.9, where 1 is the maximum; inactive = score below 0.9); conditions: HepG2 Attagene CIS TGFb reporter, mRNA transcription; actives raise or lower the signal
# Procedure, shortened: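 HepG2 cells transiently transfected with cis-promoter-driven multiplexed reporter units; 24 h compound exposure. Reporter mRNA measured by RT-PCR, 6-FAM labeling, HpaI digestion and capillary electrophoresis; bidirectional fit versus DMSO baseline.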
# [4] = ATG_VDRE_CIS: Attagene CIS-FACTORIAL HepG2 Assay for human Vitamin D Receptor Element (VDRE) (AID 2282968; active = hit-call score of the fitted dose curve at least 0.9, where 1 is the maximum; inactive = score below 0.9); conditions: HepG2 VDRE cis-reporter transcription, actives raise or lower the signal
# Procedure, shortened: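 Reporter mRNA induction, quantified by capillary electrophoresis of fluorescently labelled RT-PCR products, was read 24 h after dosing HepG2 cells carrying transiently transfected cis-regulated reporter units; gain or loss relative to DMSO.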
# [5] = molecular target: Estrogen receptor (Homo sapiens) (UniProt P03372); assay: ATG_ERa_TRANS: Attagene TRANS-FACTORIAL HepG2 Assay for human Estrogen Receptor alpha (ERa) (AID 2282970); conditions: HepG2 Attagene TRANS ERa GAL4 reporter, mRNA
# Estrogen receptor (Homo sapiens), sequence (P03372 whole entry, looked up, the tested form may be a part): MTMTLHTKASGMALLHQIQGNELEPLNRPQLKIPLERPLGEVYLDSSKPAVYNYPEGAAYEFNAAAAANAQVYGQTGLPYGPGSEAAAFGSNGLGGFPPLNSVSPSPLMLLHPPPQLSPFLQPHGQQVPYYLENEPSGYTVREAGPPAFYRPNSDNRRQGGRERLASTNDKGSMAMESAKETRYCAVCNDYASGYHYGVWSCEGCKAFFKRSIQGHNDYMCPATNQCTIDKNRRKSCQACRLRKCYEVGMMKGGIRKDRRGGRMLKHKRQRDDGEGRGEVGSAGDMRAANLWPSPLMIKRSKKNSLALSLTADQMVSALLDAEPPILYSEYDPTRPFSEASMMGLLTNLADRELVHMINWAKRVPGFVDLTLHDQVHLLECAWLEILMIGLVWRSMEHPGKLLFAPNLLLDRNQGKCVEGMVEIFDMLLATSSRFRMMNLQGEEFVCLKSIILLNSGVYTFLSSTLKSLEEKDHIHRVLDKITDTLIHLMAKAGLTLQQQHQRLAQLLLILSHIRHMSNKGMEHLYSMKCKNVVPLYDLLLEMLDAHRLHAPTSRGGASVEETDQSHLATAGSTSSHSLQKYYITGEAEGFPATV
# Procedure, shortened: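 After 24 h of compound treatment, RNA from HepG2 cells bearing transfected GAL4-UAS reporter constructs is converted to cDNA, amplified and fluorescently labelled. Capillary electrophoresis resolves the ERa-linked reporter; DMSO serves as negative control.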
# [6] = molecular target: X-box-binding protein 1 (Homo sapiens) (UniProt P17861); assay: ATG_Xbp1_CIS: Attagene CIS-FACTORIAL HepG2 Assay for human X-box Binding Protein 1 (XBP1) (AID 2282972; active = hit-call score of the fitted dose curve at least 0.9, where 1 is the maximum; inactive = score below 0.9); conditions: HepG2 XBP1 cis-element reporter, Attagene multiplex; actives raise or lower the signal
# X-box-binding protein 1 (Homo sapiens), sequence (P17861 whole entry, looked up): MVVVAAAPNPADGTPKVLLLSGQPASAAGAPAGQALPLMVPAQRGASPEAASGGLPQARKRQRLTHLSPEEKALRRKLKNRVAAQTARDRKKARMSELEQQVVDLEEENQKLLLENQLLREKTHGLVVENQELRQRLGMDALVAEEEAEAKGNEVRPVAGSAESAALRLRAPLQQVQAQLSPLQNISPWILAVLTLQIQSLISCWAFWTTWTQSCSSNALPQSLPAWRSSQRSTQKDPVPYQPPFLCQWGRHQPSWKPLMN
# Procedure, shortened: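 HepG2 cells transiently transfected with multiple cis-element reporter units report endogenous TF activity; 24 h exposure, then reporter mRNA measured by RT-PCR, 6-FAM labelling, HpaI digestion and capillary electrophoresis. Bidirectional fitting versus DMSO.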
# [7] = molecular target: Oxysterols receptor LXR-beta (Homo sapiens) (UniProt P55055); assay: ATG_LXRb_TRANS: Attagene TRANS-FACTORIAL HepG2 Assay for human Liver X Receptor beta (LXRb) (AID 2282981); conditions: HepG2 Attagene TRANS GAL4-LXRb reporter, mRNA
# Oxysterols receptor LXR-beta (Homo sapiens), sequence (P55055 whole entry, looked up, the tested form may be a part): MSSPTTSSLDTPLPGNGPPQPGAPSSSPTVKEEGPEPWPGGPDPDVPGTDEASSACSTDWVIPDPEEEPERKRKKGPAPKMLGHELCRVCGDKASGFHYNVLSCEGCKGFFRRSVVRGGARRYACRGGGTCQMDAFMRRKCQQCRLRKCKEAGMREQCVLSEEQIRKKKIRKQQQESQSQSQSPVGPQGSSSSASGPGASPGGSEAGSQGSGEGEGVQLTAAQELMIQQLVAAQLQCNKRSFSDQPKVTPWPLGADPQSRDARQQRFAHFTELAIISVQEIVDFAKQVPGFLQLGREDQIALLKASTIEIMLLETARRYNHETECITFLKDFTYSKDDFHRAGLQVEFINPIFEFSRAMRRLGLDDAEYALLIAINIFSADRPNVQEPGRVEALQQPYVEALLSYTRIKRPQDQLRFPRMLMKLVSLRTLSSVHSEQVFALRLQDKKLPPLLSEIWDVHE
# Procedure, shortened: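 Transient transfection HepG2 (multiplexed RTUs, GAL4-UAS); NR-Gal4 chimera; 24 h exposure; RNA → RT-PCR → 6-FAM primer extension → HpaI → CE; increase vs DMSO.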
# [8] = ATG_M_06_TRANS: Attagene TRANS-FACTORIAL HepG2 Assay for M06 Transcription Factor (Internal Marker) (AID 2282983); conditions: HepG2 Attagene TRANS M06 internal marker reporter
# Procedure, shortened: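 After a 24 h chemical treatment of transfected HepG2, RNA underwent DNase I treatment, reverse transcription and reporter-specific PCR; labelled, HpaI-digested products were sized by capillary electrophoresis. Signal increase relative to DMSO defined activity.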
# [9] = molecular target: Transcriptional activator Myb (Homo sapiens) (UniProt P10242); assay: ATG_Myb_CIS: Attagene CIS-FACTORIAL HepG2 Assay for human Myeloblastosis (Myb) Proto-Oncogene Transcription Factor (AID 2282986; active = hit-call score of the fitted dose curve at least 0.9, where 1 is the maximum; inactive = score below 0.9); conditions: HepG2 Attagene CIS-FACTORIAL Myb reporter transcription; actives raise or lower the signal
# Transcriptional activator Myb (Homo sapiens), sequence (P10242 whole entry, looked up): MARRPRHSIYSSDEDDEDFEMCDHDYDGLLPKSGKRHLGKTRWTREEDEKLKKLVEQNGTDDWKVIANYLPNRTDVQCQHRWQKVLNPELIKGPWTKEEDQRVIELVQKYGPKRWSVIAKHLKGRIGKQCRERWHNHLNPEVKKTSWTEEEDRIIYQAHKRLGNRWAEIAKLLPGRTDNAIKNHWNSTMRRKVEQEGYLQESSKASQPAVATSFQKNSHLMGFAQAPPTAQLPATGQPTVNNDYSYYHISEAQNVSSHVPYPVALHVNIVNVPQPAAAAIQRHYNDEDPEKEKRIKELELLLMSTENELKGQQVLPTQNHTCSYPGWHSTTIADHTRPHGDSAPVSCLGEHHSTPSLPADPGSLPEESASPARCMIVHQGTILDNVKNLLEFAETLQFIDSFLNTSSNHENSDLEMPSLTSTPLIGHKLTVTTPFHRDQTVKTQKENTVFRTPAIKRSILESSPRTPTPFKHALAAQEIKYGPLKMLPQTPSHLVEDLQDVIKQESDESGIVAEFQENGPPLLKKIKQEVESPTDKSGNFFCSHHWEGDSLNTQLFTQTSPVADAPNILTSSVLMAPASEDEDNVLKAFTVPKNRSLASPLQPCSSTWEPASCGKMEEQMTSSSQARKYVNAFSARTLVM
# Procedure, shortened: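 After 24 h of compound dosing, total RNA from transfected HepG2 cells is reverse-transcribed and the reporter sequences amplified, labeled and separated by capillary electrophoresis. Values come from bidirectional fitting against DMSO.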
# [10] = molecular target: Nuclear receptor subfamily 1 group I member 3 (Homo sapiens) (UniProt Q14994); assay: ATG_CAR_TRANS: Attagene TRANS-FACTORIAL HepG2 Assay for human Constitutive Androstane Receptor (CAR) (AID 2282969); conditions: HepG2 Attagene TRANS-FACTORIAL CAR reporter;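 also: activators raise reporter mRNA above DMSO so AC50 marks induction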
# Nuclear receptor subfamily 1 group I member 3 (Homo sapiens), sequence (Q14994 whole entry, looked up, the tested form may be a part): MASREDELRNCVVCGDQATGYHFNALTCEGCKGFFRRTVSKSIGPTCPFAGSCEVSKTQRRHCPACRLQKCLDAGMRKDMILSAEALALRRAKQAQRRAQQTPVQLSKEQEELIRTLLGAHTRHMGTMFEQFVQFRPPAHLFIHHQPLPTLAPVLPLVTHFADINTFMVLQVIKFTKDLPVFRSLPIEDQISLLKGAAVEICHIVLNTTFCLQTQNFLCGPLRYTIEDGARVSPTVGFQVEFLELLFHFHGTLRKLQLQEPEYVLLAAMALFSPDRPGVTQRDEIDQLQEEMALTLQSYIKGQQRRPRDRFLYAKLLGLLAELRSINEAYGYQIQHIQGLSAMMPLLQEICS
# Procedure, shortened: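 Readout is reporter mRNA induction, quantified by fluorescent primer extension and capillary electrophoresis after RT-PCR. Cells were HepG2 transiently carrying chimeric NR-Gal4 constructs with GAL4-UAS reporters, treated for 24 h; activity scored upward from DMSO.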
# [11] = ATG_GAL4_TRANS: Attagene TRANS-FACTORIAL HepG2 Assay for GAL4 (Internal Marker) (AID 2282976); conditions: HepG2 Attagene TRANS GAL4 internal marker reporter
# Procedure, shortened: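 RT-PCR/capillary electrophoresis readout of reporter mRNA. HepG2, transient MRTU transfection (GAL4-UAS reporters), 24 h compound exposure. Background-control endpoint, positive direction vs DMSO baseline.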
# [12] = molecular target: Glucocorticoid receptor (Homo sapiens) (UniProt P04150); assay: ATG_GR_TRANS: Attagene TRANS-FACTORIAL HepG2 Assay for human Glucocorticoid Receptor (GR) (AID 2282978); conditions: HepG2 Attagene TRANS GR reporter, mRNA transcription;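 also: activators score as hits since higher reporter transcript over DMSO is fitted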
# Procedure, shortened: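 After 24 h incubation with test chemical, transfected HepG2 cells were lysed for RNA; reporter cDNA was amplified, FAM-labelled, HpaI-digested and sized on a capillary analyser. Signal gain relative to DMSO was scored.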
# [13] = molecular target: Bile acid receptor (Homo sapiens) (UniProt Q96RI1); assay: ATG_FXR_TRANS: Attagene TRANS-FACTORIAL HepG2 Assay for Farnesoid X Receptor (FXR) (AID 2282979); conditions: HepG2 Attagene TRANS FXR-GAL4 reporter transcription;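 also: hits raise reporter mRNA above DMSO so AC50 marks FXR activation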
# Bile acid receptor (Homo sapiens), sequence (Q96RI1 whole entry, looked up, the tested form may be a part): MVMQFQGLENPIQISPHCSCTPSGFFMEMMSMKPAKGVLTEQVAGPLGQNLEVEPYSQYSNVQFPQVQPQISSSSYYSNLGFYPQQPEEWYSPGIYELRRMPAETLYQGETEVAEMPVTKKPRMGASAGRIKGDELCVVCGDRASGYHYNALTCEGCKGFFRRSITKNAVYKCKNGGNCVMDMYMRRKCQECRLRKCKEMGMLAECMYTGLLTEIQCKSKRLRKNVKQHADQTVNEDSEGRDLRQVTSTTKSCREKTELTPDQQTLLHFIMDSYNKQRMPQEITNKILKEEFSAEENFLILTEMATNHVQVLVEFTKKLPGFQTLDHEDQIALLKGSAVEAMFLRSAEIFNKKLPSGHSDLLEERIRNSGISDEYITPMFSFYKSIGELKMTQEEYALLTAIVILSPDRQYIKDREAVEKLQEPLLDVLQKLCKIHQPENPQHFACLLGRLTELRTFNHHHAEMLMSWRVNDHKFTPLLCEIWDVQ
# Procedure, shortened: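 Read-out: fluorescent reporter transcripts quantified by capillary electrophoresis after RT-PCR of total RNA. Source cells were HepG2 transiently carrying chimeric NR-GAL4 plus GAL4-UAS reporter units, dosed 24 h. Activity fitted upward relative to DMSO baseline.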
# [14] = molecular target: Oxysterols receptor LXR-alpha (Homo sapiens) (UniProt Q13133); assay: ATG_LXRa_TRANS: Attagene TRANS-FACTORIAL HepG2 Assay for human Liver X Receptor alpha (LXRa) (AID 2282980); conditions: HepG2 Attagene TRANS reporter, LXRa transactivation
# Oxysterols receptor LXR-alpha (Homo sapiens), sequence (Q13133 whole entry, looked up, the tested form may be a part): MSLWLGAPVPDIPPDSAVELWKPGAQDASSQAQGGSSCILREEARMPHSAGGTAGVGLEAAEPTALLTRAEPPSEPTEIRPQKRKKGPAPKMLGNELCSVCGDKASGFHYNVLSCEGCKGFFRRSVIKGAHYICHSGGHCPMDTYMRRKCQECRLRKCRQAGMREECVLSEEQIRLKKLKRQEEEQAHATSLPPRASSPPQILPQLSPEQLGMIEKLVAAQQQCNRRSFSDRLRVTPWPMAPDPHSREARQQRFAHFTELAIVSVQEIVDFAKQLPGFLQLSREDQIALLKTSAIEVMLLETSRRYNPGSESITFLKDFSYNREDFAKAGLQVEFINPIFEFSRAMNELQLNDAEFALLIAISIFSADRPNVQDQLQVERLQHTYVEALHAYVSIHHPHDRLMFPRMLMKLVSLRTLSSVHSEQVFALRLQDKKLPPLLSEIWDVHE
# Procedure, shortened: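 Read-out: reporter transcript levels by RT-PCR plus capillary electrophoresis, fluorescence intensity. Transiently transfected HepG2, exogenous NR-GAL4 chimera, GAL4-UAS reporters; 24 h compound exposure. Activity = increase over DMSO negative control.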
# [15] = ATG_M_32_TRANS: Attagene TRANS-FACTORIAL HepG2 Assay for M32 Transcription Factor (Internal Marker) (AID 2282984); conditions: HepG2 Attagene TRANS M32 internal marker reporter;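 also: transcript level of a background control reporter unit measured by RT-PCR and capillary electrophoresis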
# Procedure, shortened: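 Measures reporter mRNA induction in human HepG2 liver cells after 24 h chemical treatment. Transcripts from transiently transfected GAL4-UAS reporter units are amplified, fluorescently labelled and sized by capillary electrophoresis; gain of signal relative to DMSO.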
# [16] = molecular target: Nuclear receptor subfamily 4 group A member 2 (Homo sapiens) (UniProt P43354); assay: ATG_NURR1_TRANS: Attagene TRANS-FACTORIAL HepG2 Assay for human Nuclear Receptor Related Protein 1 (NURR1) (AID 2282985); conditions: HepG2 Attagene TRANS reporter, mRNA readout
# Nuclear receptor subfamily 4 group A member 2 (Homo sapiens), sequence (P43354 whole entry, looked up, the tested form may be a part): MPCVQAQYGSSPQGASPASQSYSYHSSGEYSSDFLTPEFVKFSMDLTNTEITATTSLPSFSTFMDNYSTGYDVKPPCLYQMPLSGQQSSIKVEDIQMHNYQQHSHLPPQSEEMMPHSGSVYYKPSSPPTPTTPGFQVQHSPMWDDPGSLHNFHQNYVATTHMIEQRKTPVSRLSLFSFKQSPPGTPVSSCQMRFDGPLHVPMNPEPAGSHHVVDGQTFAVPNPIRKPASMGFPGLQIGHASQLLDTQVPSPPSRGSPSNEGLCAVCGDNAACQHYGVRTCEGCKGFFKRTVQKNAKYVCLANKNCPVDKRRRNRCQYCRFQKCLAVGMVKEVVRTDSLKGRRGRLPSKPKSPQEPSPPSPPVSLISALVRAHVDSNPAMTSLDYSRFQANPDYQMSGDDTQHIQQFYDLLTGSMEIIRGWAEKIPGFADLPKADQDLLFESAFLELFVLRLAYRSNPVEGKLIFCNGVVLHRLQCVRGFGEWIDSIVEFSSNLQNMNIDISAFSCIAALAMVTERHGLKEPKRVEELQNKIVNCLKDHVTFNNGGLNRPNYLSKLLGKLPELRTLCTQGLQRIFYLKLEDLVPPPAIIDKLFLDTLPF
# Procedure, shortened: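 Transient transfection of HepG2, human liver cells, with multiple GAL4-UAS reporter transcription units. Cells dosed 24 h, RNA isolated, reverse-transcribed, PCR-amplified, FAM-labelled, HpaI-digested, sized by capillary electrophoresis. DMSO served as negative control.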
# [17] = ATG_M_19_TRANS: Attagene TRANS-FACTORIAL HepG2 Assay for M19 Transcription Factor (Internal Marker) (AID 2282974); conditions: HepG2 Attagene TRANS-FACTORIAL M19 internal marker reporter
# Procedure, shortened: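 Transfected HepG2 (GAL4-UAS MRTUs), 24 h compound, TriZol RNA, DNase-treated RT, reporter PCR, FAM label, HpaI digest, CE fluorescence; gain vs DMSO.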
# [18] = molecular target: Steroid hormone receptor ERR1 (Homo sapiens) (UniProt P11474); assay: ATG_ERRa_TRANS: Attagene TRANS-FACTORIAL HepG2 Assay for human Estrogen-Related Receptor alpha (ERRa) (AID 2282971); conditions: HepG2 Attagene TRANS reporter, ERRa transactivation
# Steroid hormone receptor ERR1 (Homo sapiens), sequence (P11474 whole entry, looked up, the tested form may be a part): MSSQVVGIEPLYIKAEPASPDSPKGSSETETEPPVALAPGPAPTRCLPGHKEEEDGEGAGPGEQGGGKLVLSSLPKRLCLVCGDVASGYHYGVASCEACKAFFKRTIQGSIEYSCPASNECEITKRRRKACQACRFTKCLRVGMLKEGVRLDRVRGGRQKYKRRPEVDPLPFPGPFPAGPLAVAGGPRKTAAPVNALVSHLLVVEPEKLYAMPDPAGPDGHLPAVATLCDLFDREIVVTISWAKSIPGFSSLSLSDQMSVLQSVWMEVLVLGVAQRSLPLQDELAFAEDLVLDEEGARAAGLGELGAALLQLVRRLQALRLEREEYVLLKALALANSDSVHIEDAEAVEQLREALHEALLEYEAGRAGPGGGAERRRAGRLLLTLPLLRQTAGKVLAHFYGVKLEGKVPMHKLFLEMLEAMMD
# Procedure, shortened: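 Transfected HepG2, 24 h dosing, ERRa-Gal4 chimera driving GAL4-UAS reporter. Readout: reporter mRNA via RT-PCR plus capillary electrophoresis (fluorescence). Positive direction vs DMSO control.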
# [19] = molecular target: Hepatocyte nuclear factor 4-alpha (Homo sapiens) (UniProt P41235); assay: ATG_HNF4a_TRANS: Attagene TRANS-FACTORIAL HepG2 Assay for human Hepatocyte Nuclear Factor 4 alpha (HNF4a) (AID 2282982); conditions: HepG2 HNF4a transactivation reporter, mRNA readout
# Hepatocyte nuclear factor 4-alpha (Homo sapiens), sequence (P41235 whole entry, looked up, the tested form may be a part): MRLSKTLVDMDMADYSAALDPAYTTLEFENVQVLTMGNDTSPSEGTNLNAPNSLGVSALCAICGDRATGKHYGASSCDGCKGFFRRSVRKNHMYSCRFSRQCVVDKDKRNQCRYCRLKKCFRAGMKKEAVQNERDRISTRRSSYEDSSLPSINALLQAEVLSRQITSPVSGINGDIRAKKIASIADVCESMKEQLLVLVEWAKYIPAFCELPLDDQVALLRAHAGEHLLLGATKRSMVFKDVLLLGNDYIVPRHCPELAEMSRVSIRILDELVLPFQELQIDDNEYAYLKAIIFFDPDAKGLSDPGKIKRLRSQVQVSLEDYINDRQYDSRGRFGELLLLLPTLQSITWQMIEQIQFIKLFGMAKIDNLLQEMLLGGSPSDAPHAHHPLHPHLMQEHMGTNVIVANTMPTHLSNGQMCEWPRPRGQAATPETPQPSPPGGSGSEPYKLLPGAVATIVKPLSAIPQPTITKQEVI
# Procedure, shortened: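 Readout is fluorescent reporter-transcript fragments resolved by capillary electrophoresis after RT-PCR from HepG2 cells dosed for 24 h. Cells carried transfected GAL4-UAS reporter constructs measuring exogenous NR-GAL4 chimera activity; DMSO served as baseline.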
# [20] = molecular target: Estrogen-related receptor gamma (Homo sapiens) (UniProt P62508); assay: ATG_ERRg_TRANS: Attagene TRANS-FACTORIAL HepG2 Assay for human Estrogen-Related Receptor gamma (ERRg) (AID 2282977); conditions: HepG2 Attagene TRANS reporter, ERRg transactivation;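 also: hits increase reporter signal over DMSO so potencies reflect activators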
# Procedure, shortened: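 Transfect HepG2 with multiple GAL4-UAS reporter transcription units; dose chemicals 24 h; isolate RNA, reverse-transcribe with oligo(dT), PCR-amplify, label with 6-FAM, digest with HpaI; size fragments by capillary electrophoresis. DMSO serves as negative control.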
structure (smiles),measurement,setting,value
CCCCC(CC)COC(=O)CCCCC(=O)OCc1ccccc1 (stereo unspecified),outcome,[1],inactive
same,outcome,[2],inactive
same,outcome,[3],inactive
same,outcome,[4],inactive
same,outcome,[5],inactive
same,outcome,[6],inactive
same,outcome,[7],inactive
same,outcome,[8],inactive
same,outcome,[9],inactive
OCCC(F)(F)C(F)(F)C(F)(F)C(F)(F)C(F)(F)C(F)(F)F,outcome,[1],inactive
same,outcome,[2],inactive
same,AC50,[3],157000 nM (active)
same,outcome,[3],inactive
same,outcome,[10],inactive
same,outcome,[5],inactive
same,AC50,[6],134000 nM (active)
same,outcome,[6],inactive
same,outcome,[11],inactive
same,outcome,[12],inactive
same,outcome,[13],inactive
same,outcome,[14],inactive
same,outcome,[7],inactive
same,outcome,[8],inactive
same,outcome,[15],inactive
same,outcome,[16],inactive
same,outcome,[9],inactive
C[C@@H]1C[C@H]2[C@@H]3CCC4=CC(=O)C=C[C@]4(C)[C@@]3(F)[C@@H](O)C[C@]2(C)[C@@]1(O)C(=O)COP(=O)(O)O,outcome,[1],inactive
same,outcome,[2],inactive
same,AC50,[3],473 nM (active)
same,outcome,[3],inactive
same,outcome,[5],inactive
same,outcome,[6],inactive
same,outcome,[17],inactive
same,outcome,[11],inactive
same,outcome,[14],inactive
same,outcome,[7],inactive
same,outcome,[8],inactive
same,outcome,[15],inactive
same,outcome,[16],inactive
same,outcome,[9],inactive
CCN(CC)CCNc1ccc(CNC=O)c2sc3ccc(OC)cc3c(=O)c12,outcome,[1],inactive
same,outcome,[2],inactive
same,outcome,[3],inactive
same,AC50,[4],689 nM (active)
same,AC50,[5],1050 nM (active)
same,outcome,[18],inactive
same,AC50,[6],766 nM (active)
same,AC50,[11],3360 nM (active)
same,AC50,[12],1850 nM (active)
same,AC50,[13],2440 nM (active)
same,AC50,[14],1260 nM (active)
same,AC50,[7],1570 nM (active)
same,outcome,[19],inactive
same,outcome,[8],inactive
same,outcome,[15],inactive
same,AC50,[16],771 nM (active)
same,outcome,[9],inactive
CC[C@H](c1ccc(O)cc1)[C@@H](CC)c1ccc(O)cc1,AC50,[1],9.79 µM (active) and 15.4 µM (active) and 11.1 µM (active)
same,outcome,[1],inactive
same,outcome,[2],inactive
same,outcome,[3],inactive
same,outcome,[10],inactive
same,outcome,[6],inactive
same,outcome,[17],inactive
same,outcome,[11],inactive
same,outcome,[12],inactive
same,outcome,[13],inactive
same,outcome,[7],inactive
same,outcome,[19],inactive
same,outcome,[8],inactive
same,outcome,[15],inactive
same,outcome,[16],inactive
same,outcome,[9],inactive
Cc1cc(CCN2CCN(c3nsc4ccccc34)CC2)cc2c1NC(=O)CC2(C)C,outcome,[1],inactive
same,outcome,[2],inactive
same,outcome,[3],inactive
same,AC50,[4],4920 nM (active)
same,outcome,[10],inactive
same,outcome,[5],inactive
same,outcome,[18],inactive
same,AC50,[6],11000 nM (active)
same,outcome,[20],inactive
same,outcome,[12],inactive
same,outcome,[13],inactive
same,outcome,[7],inactive
same,outcome,[19],inactive
same,outcome,[8],inactive
same,outcome,[16],inactive
same,outcome,[9],inactive
O=c1c(-c2ccc(O)cc2)coc2cc(O)ccc12,AC50,[1],27.9 µM (active)
same,outcome,[1],inactive
same,outcome,[2],inactive
same,outcome,[3],inactive
same,outcome,[10],inactive
same,outcome,[6],inactive
same,outcome,[11],inactive
same,outcome,[12],inactive
same,outcome,[13],inactive
same,outcome,[14],inactive
same,outcome,[7],inactive
same,outcome,[19],inactive
same,outcome,[8],inactive
same,outcome,[15],inactive
same,outcome,[16],inactive
same,outcome,[9],inactive
COCC(C)OCC(C)O (stereo unspecified),outcome,[1],inactive
same,outcome,[2],inactive
same,outcome,[3],inactive
same,outcome,[4],inactive
same,outcome,[18],inactive
same,outcome,[6],inactive
same,outcome,[17],inactive
same,outcome,[13],inactive
same,outcome,[19],inactive
same,outcome,[8],inactive
same,outcome,[9],inactive
